# Reference: paper doi:10.1101/2025.02.07.636106
# Columns and labels:
# [1] = biological target: Large ribosomal subunit protein eL36 (UniProt Q9Y3U8); test: cross-linking mass spectrometry
# Obscurin = Obscurin (UniProt Q5VST9); test: cross-linking mass spectrometry
# [2] = biological target: Inositol 1,4,5-trisphosphate-gated calcium channel ITPR2 (UniProt Q14571); test: cross-link between two proteins; cross-linking mass spectrometry
# [3] = biological target: Nucleolar and coiled-body phosphoprotein 1 (UniProt Q14978); test: as above
# [4] = biological target: Putative ribosomal protein eS10-like (UniProt Q9NQ39); test: as above
# [5] = biological target: Ragulator complex protein LAMTOR3 (UniProt Q9UHA4); test: as above
# [6] = biological target: Synaptonemal complex protein 2-like (UniProt Q5T4T6); test: as above
# [7] = biological target: V-type proton ATPase subunit D (UniProt Q9Y5K8); test: as above
# [8] = biological target: Zinc finger protein 28 homolog (UniProt Q8NHY6); test: as above
# Zinc finger protein 786 = biological target: T1, Zinc finger protein 786 (UniProt Q8N393); test: as above
# T1 sequence: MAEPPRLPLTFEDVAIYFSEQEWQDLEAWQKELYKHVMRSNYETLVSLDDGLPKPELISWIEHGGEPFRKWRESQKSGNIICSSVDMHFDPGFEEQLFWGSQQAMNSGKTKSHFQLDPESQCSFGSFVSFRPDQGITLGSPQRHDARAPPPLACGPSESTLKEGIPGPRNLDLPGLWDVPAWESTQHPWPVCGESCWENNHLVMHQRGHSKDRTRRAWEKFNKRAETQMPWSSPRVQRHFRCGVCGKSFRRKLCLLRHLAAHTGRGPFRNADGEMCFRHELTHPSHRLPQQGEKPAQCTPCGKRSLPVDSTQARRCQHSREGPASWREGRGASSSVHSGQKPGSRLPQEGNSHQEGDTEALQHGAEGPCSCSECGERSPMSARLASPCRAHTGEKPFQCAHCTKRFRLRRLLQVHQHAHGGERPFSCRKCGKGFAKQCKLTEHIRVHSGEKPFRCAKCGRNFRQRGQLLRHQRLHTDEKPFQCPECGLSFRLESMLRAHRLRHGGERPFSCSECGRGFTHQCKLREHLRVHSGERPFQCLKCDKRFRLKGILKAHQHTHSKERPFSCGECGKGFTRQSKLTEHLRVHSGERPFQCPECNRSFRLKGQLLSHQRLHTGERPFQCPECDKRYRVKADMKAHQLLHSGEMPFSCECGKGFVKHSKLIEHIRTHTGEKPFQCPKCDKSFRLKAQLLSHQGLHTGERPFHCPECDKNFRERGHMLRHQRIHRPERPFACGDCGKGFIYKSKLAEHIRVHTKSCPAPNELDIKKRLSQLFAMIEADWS
# [9] = biological target: Cullin-associated NEDD8-dissociated protein 1 (UniProt Q86VP6); test: co-fractionation; co-fractionation; cross-linking mass spectrometry
# Actin-related protein 2 = Actin-related protein 2 (UniProt P61160); test: cross-link between two proteins; co-fractionation; cross-linking mass spectrometry
# [10] = biological target: Actin-related protein 2/3 complex subunit 1A (UniProt Q92747); test: as above
# [11] = biological target: Actin-related protein 2/3 complex subunit 3 (UniProt O15145); test: as above
# [12] = biological target: Actin-related protein 2/3 complex subunit 4 (UniProt P59998); test: as above
# [13] = biological target: Vacuolar protein sorting-associated protein 35 (UniProt Q96QK1); test: as above
# [14] = biological target: Enhancer of rudimentary homolog (UniProt P84090); test: cross-link between two proteins; affinity purification or IP with mass spectrometry; cross-linking mass spectrometry
# Sequence of Cullin-1, Q13616 (Q13616 whole entry): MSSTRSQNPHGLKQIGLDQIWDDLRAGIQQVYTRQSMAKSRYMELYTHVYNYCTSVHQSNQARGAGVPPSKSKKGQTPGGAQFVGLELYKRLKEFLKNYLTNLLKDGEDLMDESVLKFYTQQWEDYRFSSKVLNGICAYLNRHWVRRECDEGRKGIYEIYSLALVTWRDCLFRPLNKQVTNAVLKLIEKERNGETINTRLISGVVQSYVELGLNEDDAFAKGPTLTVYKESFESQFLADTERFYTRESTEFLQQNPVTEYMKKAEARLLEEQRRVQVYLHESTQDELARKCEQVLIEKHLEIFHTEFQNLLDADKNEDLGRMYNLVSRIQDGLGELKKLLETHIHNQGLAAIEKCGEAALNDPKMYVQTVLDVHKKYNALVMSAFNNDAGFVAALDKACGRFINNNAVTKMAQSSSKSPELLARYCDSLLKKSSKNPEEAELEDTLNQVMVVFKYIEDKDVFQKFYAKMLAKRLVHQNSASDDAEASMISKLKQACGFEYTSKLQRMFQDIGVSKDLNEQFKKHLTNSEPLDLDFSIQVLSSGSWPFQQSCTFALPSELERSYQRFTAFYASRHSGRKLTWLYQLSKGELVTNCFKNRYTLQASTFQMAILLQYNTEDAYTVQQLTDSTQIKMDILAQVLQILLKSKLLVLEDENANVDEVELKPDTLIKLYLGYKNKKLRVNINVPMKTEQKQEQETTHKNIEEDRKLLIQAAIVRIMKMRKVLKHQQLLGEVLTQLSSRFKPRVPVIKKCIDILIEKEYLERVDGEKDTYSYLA
# Sequence of Ragulator complex protein LAMTOR1, Q6IAA8 (Q6IAA8 whole entry, one chain of several): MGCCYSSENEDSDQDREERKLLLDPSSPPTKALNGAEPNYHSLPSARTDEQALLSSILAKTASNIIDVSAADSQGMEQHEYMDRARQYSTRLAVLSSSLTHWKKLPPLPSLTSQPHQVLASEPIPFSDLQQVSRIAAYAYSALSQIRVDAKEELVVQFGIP
# Sequence of V-type proton ATPase subunit D (Q9Y5K8 whole entry): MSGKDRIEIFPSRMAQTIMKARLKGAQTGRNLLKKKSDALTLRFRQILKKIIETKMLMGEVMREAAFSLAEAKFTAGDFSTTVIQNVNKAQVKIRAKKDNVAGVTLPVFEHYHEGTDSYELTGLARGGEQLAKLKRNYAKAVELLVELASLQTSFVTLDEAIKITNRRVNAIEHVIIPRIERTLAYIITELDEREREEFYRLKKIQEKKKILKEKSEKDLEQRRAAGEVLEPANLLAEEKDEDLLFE
# Sequence of Cullin-associated NEDD8-dissociated protein 1 (Q86VP6 whole entry): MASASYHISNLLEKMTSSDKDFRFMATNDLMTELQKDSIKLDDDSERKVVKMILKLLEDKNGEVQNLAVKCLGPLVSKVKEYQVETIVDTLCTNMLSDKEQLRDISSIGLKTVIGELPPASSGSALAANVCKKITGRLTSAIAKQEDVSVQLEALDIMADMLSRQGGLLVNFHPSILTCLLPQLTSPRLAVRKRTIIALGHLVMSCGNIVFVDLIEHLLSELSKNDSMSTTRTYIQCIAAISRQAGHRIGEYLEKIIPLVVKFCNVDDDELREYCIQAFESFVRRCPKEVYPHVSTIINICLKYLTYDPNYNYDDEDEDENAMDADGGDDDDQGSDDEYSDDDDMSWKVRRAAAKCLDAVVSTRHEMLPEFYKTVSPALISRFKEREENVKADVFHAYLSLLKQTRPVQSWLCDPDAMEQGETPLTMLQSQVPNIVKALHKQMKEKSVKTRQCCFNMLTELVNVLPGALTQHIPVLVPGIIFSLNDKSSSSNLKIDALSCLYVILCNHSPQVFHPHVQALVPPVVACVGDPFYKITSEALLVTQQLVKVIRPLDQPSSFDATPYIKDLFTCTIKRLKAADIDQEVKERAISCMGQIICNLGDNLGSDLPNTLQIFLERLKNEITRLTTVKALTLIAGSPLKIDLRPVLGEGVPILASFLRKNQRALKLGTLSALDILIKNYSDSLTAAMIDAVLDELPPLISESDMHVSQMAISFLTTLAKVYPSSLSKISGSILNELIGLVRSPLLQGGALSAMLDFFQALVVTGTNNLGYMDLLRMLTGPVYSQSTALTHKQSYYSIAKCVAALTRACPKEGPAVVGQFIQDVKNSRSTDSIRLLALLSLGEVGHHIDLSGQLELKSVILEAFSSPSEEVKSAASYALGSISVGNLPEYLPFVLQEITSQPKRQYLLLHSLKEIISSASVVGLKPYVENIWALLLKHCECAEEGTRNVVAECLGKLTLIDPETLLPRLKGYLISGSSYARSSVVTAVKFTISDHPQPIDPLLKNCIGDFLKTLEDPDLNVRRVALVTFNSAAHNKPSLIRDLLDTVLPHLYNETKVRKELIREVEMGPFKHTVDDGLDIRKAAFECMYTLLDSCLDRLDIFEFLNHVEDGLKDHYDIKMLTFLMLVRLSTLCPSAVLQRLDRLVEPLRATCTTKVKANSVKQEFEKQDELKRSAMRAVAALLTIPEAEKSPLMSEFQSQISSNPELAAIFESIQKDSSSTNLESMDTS
# Sequence of Ragulator complex protein LAMTOR3 (Q9UHA4 whole entry, one chain of several): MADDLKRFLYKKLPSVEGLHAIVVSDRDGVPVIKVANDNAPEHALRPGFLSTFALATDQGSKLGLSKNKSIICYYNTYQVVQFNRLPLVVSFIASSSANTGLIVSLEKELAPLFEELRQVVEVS
# Sequence of Histone H1.4, P10412 (P10412 whole entry): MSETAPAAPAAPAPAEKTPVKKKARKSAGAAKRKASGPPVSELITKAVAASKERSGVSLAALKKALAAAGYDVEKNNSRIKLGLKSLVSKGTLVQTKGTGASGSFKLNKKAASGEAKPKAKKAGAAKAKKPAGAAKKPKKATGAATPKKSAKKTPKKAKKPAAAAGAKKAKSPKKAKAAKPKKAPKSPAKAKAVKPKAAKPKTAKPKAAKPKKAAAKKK
# Sequence of V-type proton ATPase catalytic subunit A, P38606 (P38606 whole entry): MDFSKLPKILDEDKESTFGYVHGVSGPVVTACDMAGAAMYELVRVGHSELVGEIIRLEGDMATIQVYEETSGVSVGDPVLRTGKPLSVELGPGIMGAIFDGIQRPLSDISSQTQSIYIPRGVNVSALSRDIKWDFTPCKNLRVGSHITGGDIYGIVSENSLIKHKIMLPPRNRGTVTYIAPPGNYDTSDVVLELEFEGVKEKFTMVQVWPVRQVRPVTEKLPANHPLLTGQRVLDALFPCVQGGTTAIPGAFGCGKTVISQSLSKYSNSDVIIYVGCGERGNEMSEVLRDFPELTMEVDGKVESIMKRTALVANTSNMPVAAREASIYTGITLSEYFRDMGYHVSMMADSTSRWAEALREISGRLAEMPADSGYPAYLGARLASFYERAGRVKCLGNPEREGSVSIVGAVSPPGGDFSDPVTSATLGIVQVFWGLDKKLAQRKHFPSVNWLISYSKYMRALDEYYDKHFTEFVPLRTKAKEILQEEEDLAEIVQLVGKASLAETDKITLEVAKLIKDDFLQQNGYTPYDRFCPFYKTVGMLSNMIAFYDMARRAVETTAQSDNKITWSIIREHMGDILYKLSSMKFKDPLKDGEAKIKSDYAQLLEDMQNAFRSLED
substance,measurement,setting,value
"Small ribosomal subunit protein uS17, P62280",listed as a hit,[1],yes
"Large ribosomal subunit protein eL8, P62424",listed as a hit,Obscurin,yes
"Large ribosomal subunit protein uL29, P42766",listed as a hit,[2],yes
"Small ribosomal subunit protein eS7, P62081",listed as a hit,[3],yes
"Small ribosomal subunit protein eS10, P46783",listed as a hit,[4],yes
"Ragulator complex protein LAMTOR1, Q6IAA8",listed as a hit,[5],yes
"Large ribosomal subunit protein uL5, P62913",listed as a hit,[6],yes
"V-type proton ATPase catalytic subunit A, P38606",listed as a hit,[7],yes
"Large ribosomal subunit protein uL1, P62906",listed as a hit,[8],yes
"Histone H1.4, P10412",listed as a hit,Zinc finger protein 786,yes
"Cullin-1, Q13616",listed as a hit,[9],yes
"Actin-related protein 2/3 complex subunit 5, O15511",listed as a hit,Actin-related protein 2,yes
"Actin-related protein 3, P61158",listed as a hit,[10],yes
"Actin-related protein 2/3 complex subunit 2, O15144",listed as a hit,[11],yes
same,listed as a hit,[12],yes
"Vacuolar protein sorting-associated protein 26A, O75436",listed as a hit,[13],yes
"DNA-directed RNA polymerase II subunit RPB1, P24928",listed as a hit,[14],yes
